Source: PubChem
Rows were chosen to be rich in hits. Some 3.5% of all compounds tested hit in one or more screens of this group.
Anthrax LF inh2: inhibitors of Bacillus anthracis lethal factor protease; P15917; multiplex microsphere protease cleavage assay, LF; inhibition, % at 10 µM; 360,000 compounds, 0.12% hits; AID 588501; further: plate controls were buffer without enzyme for full effect and enzyme alone for no effect
BoNT-A LC inh2: blocks Botulinum neurotoxin A light chain protease | 360,000 compounds, 0.17% hits | inhibition, % at 10 µM | multiplex microsphere protease substrate cleavage, flow cytometry; further: plate controls were buffer without enzyme for full effect and enzyme alone for no effect
BoNT-F LC inh: inhibitors of Botulinum neurotoxin F light chain protease | Multiplex microsphere protease cleavage assay, flow cytometry | inhibition, % at 10 µM | 360,000 compounds, 0.22% hits; in the data active means inhibition above about 35%, passing the limit was not always enough; inconclusive means no clear call, values can overlap the other calls; further: plate controls were buffer without enzyme for full effect and enzyme alone for no effect
Autofluor counter: flagged as autofluorescent in microsphere protease counterscreen; compound autofluorescence counterscreen, microsphere flow cytometry; active compounds read high; fluorescence intensity (test concentration not listed); 360,000 compounds, 3.1% hits; AID 624483; in the data active means fluorescence intensity above about 16000; inconclusive means no clear call, values can overlap the other calls
BH1578 lux ind: quorum light induction in luxS cqsA deficient V. cholerae; AID 588436; activation, % at 18.7 µM; 350,000 compounds, 0.16% hits; V. cholerae BH1578 lux reporter, luminescence, 6 h; in the data active means activation mostly above about 9.7%, no sharp cut-off; inconclusive means no clear call, values can overlap the other calls; inactive means mostly below about 3.7%
An asterisk follows results filed as active; i = inactive; u = inconclusive; x = not tested or not shown. Unless noted, no stated cut-off is given here; in the data, active means inhibition above about 30%; inconclusive means no clear call, values can overlap the other calls; inactive means below that.

SMILES	Anthrax LF inh2	BoNT-A LC inh2	BoNT-F LC inh	Autofluor counter	BH1578 lux ind
Cc1cc(C)cc(NC(=O)c2cc(S(=O)(=O)NCc3ccco3)ccc2F)c1	-3	-4	-4	21467*	1
CC(C)Cc1nnc(NS(=O)(=O)c2ccccc2)s1	0	0	-4	3733	-1
O=C(NC(=S)Nc1ccccn1)c1cccc([N+](=O)[O-])c1	x	x	x	x	-2
COc1ccc(C2C(C#N)=C(N)N(N(C)C)C3=C2C(=O)CCC3)cc1 (stereo not drawn)	-2	4	57*	3857	-1
Cc1onc(C(=O)NCc2ccccn2)c1[N+](=O)[O-]	0	0	-1	2004	-1
CNC(=O)c1cc(S(=O)(=O)N(C)C)ccc1Cl	-2	1	0	22686*	0
COc1ccc(OC)c(NC(=O)CS(=O)(=O)c2ccccc2)c1	-3	0	-6	9571	0
Cc1ccc(N2CC(C(=O)NCCCn3ccnc3)CC2=O)cc1 (stereo not drawn)	0	-2	-3	16950*	i
CN(C)S(=O)(=O)c1cccc(-c2cn3cc(Cl)ccc3n2)c1	-2	-2	-1	17034*	0
CC(C)c1ccc(O)c(N)c1	-3	0	-6	4305	0
CCN(CC)S(=O)(=O)c1ccc2c(c1)c(=O)c(C(=O)NCCc1ccccc1)cn2C	-1	0	18	3758	i
COc1ccc(NS(=O)(=O)c2cccc(C(=O)NCC(c3ccc(OC)cc3)N3CCCCC3)c2)cc1 (stereo not drawn)	-3	-1	-10	7419	-1
O=C(NCCN1CCOCC1)c1ccc2c(c1)N(Cc1ccccc1F)C(=O)CS2	-1	0	0	4012	i
CCn1c(NC)cc(=O)n(C)c1=O	-1	-1	-13	4655	0
CCN(CC)CCNC(=O)CCn1c(=S)[nH]c2cc3c(cc2c1=O)OCO3	-2	0	-2	5237	0
CN(C)CCNCCCNc1c2ccccc2nc2cccc([N+](=O)[O-])c12	-41	0	-84	3035	-6
CCOC(=O)Cn1c(-c2cccnc2Cl)nc2cc(C)c(C)cc21	1	0	1	22326*	0
CN(C)c1ccc(C2NCCS2)cc1 (stereo not drawn)	-4	0	-3	22912*	i
CC(C)c1ccc(NC(=O)C2CC(=O)N(C(C)C)C2)cc1 (stereo not drawn)	8	0	u	4324	-3
Cc1cc(NS(=O)(=O)c2ccc(NC(=O)Nc3ccc4c(c3)OCO4)cc2)no1	0	u	-2	16204*	0
CCOC(=O)Cc1[nH]nc2c1C(c1cccc(OC)c1OC)C(C#N)=C(N)O2 (stereo not drawn)	2	0	15	4690	i
COc1cc(OC)nc(NC2OC(=O)c3ccccc32)n1 (stereo not drawn)	-5	-2	-5	16622*	2
CCN(CC)c1ccc2cc(-c3nc4ccccc4n3C)c(=O)oc2c1	3	1	0	16417*	-1
CCCCNC(=O)c1ccc(CS(=O)(=O)Cc2ccccc2F)o1	-6	-2	1	4914	1
CC(=O)Nc1ccc(NC(=O)c2ccccc2N(C)S(C)(=O)=O)cc1	-2	-4	-9	24126*	i
SMILES	Anthrax LF inh2	BoNT-A LC inh2	BoNT-F LC inh	Autofluor counter	BH1578 lux ind
COC(=O)C(Cc1csc2ccc(Cl)cc12)NC(=O)c1ccc(Cl)cc1 (stereo not drawn)	1	u	u	4412	i
COc1ccccc1-c1cc(C(=O)NCc2ccc(F)cc2)no1	-1	2	-2	16081	0
CCC(C)(C)n1nnnc1C(c1cc2cc(OC)ccc2[nH]c1=O)N1CCc2ccccc21 (stereo not drawn)	1	2	0	16186*	i
O=C(Nc1ccc2nc(-c3ccco3)c(-c3ccco3)nc2c1)N1CCN(c2ccccn2)CC1	20	41*	15	5771	0
COc1ccc(N2CCN(C(=S)NC(C)c3ccccc3)CC2)cc1 (stereo not drawn)	-1	0	1	4555	-1
CCOC(=O)N1CCN(C(=O)c2ccc3c(=O)n(Cc4ccccc4OC)c(=S)[nH]c3c2)CC1	-3	0	0	16581*	1
O=C(NNC(=O)C1COc2ccccc2O1)c1ccccc1 (stereo not drawn)	-2	1	-4	22774*	i
